Among the data in PubChem BioAssay AID1730 (National Center for Advancing Translational Sciences (NCATS), 2009) are Potency values, retold here.

Results filed as inconclusive are left out. Where a call stands in place of a potency, no number is given. Active and inactive are the calls of the source. Calls follow the shape of the dose curve; as a rule, active = well fitted inhibition curve with a large enough effect; inconclusive = small, poorly fitted or top-dose-only effect; inactive = no such curve, though single readings can be large or run the other way.

This assay can be described thus: Counterscreen Assay for Inhibitors of the ERK Signaling Pathway using a Homogeneous Screening Assay. To be noted: AlphaScreen bead counterscreen in cell lysate, 5 h; series mostly up to 45.6 µM. In outline:
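Counter-screen for AlphaScreen artefacts: biotinylated rabbit IgG bridges streptavidin donor and protein-A acceptor beads. Lysates came from HEK293 cells given compound (up to 46 uM, 30 min, 37C) then vasopressin 25 nM, 5 min. Hill-derived AC50s; controls DMSO and 25 nM IgG.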
With `Nc1nc2c3ccccc3nc(C3CC3)n2n1`, the Potency entry was “inactive”.

`C/C(=N\Nc1nnc(-c2ccccc2)c(-c2ccccc2)n1)c1cccc([N+](=O)[O-])c1`: the Potency entry is “inactive”.

Consider `Cc1ccc(NNc2c(C)nc3ccccc3nc2=O)cc1`, for which the Potency entry is “inactive”.

`CN(C)c1ccc(Nc2c3c4c(cccc4n(C)c2=O)C(=O)c2ccccc2-3)cc1`: the Potency is 3.16 µM (active).

As for `COC(=O)Cc1c(C)c2ccc(OC(=O)c3ccco3)cc2oc1=O`, the Potency entry is “inactive”.

For `COc1ccc(-c2n(CC(=O)OC3CC(C)CCC3C(C)C)c3ccccc3[n+]2C)cc1` (stereo not given), the Potency entry is “inactive”.

`CCCCC[C@H](O)C=C[C@H]1[C@H](O)CC(=O)[C@H]1CCCCCCC(=O)O`: the Potency result was “inactive”.

Take `CN(C)CCCn1cc(C2=C(c3c[nH]c4ccccc34)C(=O)NC2=O)c2ccccc21`: the Potency is 35.5 µM (active).

On to `CCN(C1CCCCC1)S(=O)(=O)c1ccc(S(=O)(=O)NCc2ccncc2)cc1`, for which the Potency result is “inactive”.

On to `Fc1ccc(Nc2ncnc3sc4c(c23)CCC4)cc1F`, for which the Potency result is “inactive”.

`Cc1cc2nc3ccc(=[N+](C)C)cc-3sc2cc1N`: the Potency result is “inactive”.

Take `O=C1c2ccccc2C(=O)c2c1cccc2N1CCCC1`: the Potency is 10 µM (active).

Regarding `Cc1cc(-c2ccccc2)n(-c2cc(N/N=C/c3ccccc3O)ncn2)n1`, the Potency result is “inactive”.

Regarding `COc1cc2ncnc(NCc3cccc(Cl)c3)c2cc1OC`, the Potency entry was “inactive”.

As to `CCOC(=O)Cc1csc(NC(=O)CSc2ncnc3c2cnn3-c2ccc(OC)cc2)n1`, the Potency entry was “inactive”.

As to `Fc1cccc(Nc2ncnc3sc4c(c23)CCC4)c1`, the Potency result was “inactive”.

Regarding `c1ccc(Nc2ncnc3ccc(-c4cccnc4)cc23)cc1`, the Potency entry was “inactive”.

For the molecule `C=CS(=O)(=O)c1ccc(Oc2ccc(S(=O)(=O)C=C)cc2)cc1`, the Potency result is “inactive”.

For `CCOc1ccc(/C(O)=C2/C(=O)C(=O)N(c3ncccn3)C2c2ccccc2)cc1` (stereo not given), the Potency result was “inactive”.

In the case of `Cn1nc(-c2ccc(Cl)cc2)nc2c(=O)n(C)c(=O)nc1-2`, the Potency result is “inactive”.

With `CCOC(=O)c1ccc(NC(=O)c2ccc(C)c(S(=O)(=O)N3CCOCC3)c2)cc1`, the Potency result is “inactive”.

With `N#CC(C#N)=c1ccc2c(c1)N1C3=C(CCCC3)CC3CCCCC31N=2` (stereo not given), the Potency was 4.47 µM (active).

As for `Cc1noc(NS(=O)(=O)c2ccc(NC(=O)COc3ccc(Cl)cc3Cl)cc2)c1C`, the Potency entry is “inactive”.

Turning to `COc1cc(C(=O)Nc2nc(-c3cccs3)cs2)cc(OC)c1OC`, the Potency entry is “inactive”.

On to `CC1(C)OC(c2ccccc2)=C/C(=C/C=C2C(=O)c3ccccc3C2=O)O1`, for which the Potency was 2.24 µM (active).
